This note sets out measurements from PubChem BioAssay AID1566 (Sanford-Burnham Center for Chemical Genomics, 2009).

The inhibition is the relative decrease from the control value, in per cent.

Each structure is given as a SMILES string. Values joined by “and” are separate entries in the source; they are usually repeats but may differ in a detail not shown here. Equal values may be shown once. The whole screen tested about 290,000 compounds, of which about 1,800 (0.62%) were called active. No stated cut-off is given here; in the data, active means inhibition above about 50%; inactive means the rest. Only a selection was taken, and actives are over-represented in it overall.

A short description of this assay: inhibition of NOD2-driven NF-kB reporter – cell-based, luminescence, uHTS, HEK293 (AID 1566). Conditions: HEK293 NOD2/NF-kB luciferase reporter, at 4 µM, hits give high values. (In a reporter assay the amount or activity of a reporter protein is the signal.)
On to `COc1ccc(C)cc1NC(=O)CC(O)(C(F)(F)F)C(F)(F)F`, for which the inhibition was 1.2% (inactive).
The figure for `CCCCc1ccc(NC(=S)NCCc2ccc(S(N)(=O)=O)cc2)cc1` is 24.9% (inactive); for `Cc1ccc2nc(NC(=O)CCCC(=O)O)sc2c1` it is 54.8% (active); for `Cc1ccc(C(=O)OCC(=O)c2cc(C)n(CC3CCCO3)c2C)cc1` (centres undefined) it is 18.2% (inactive).
The figure for `Cc1cc(C(=O)COC(=O)c2ccc(O)cc2)c(C)n1CC1CCCO1` (centres undefined) is -113% (inactive).
Consider `CNC(=S)N1CCN(c2nc(-c3ccc(Cl)cc3)cs2)CC1`, for which the inhibition was 11.2% (inactive).
On to `O=C(COc1cccc(C(F)(F)F)c1)Nc1ccc(S(=O)(=O)N2CCCC2)cc1`, for which the inhibition is -5.9% (inactive).
The figure for `CCCCCCCC(=O)NC(Nc1ccc(S(N)(=O)=O)cc1)C(Cl)(Cl)Cl` (centres undefined) is 22.9% (inactive).
The value for `Cc1ncc(CO)c(/C=N/Nc2cccc(Cl)n2)c1O` was -52.5% (inactive).
On to `O=C(c1ccc(S(=O)(=O)Cc2cc(F)ccc2F)c([N+](=O)[O-])c1)N1CCCC1`, for which the inhibition was 3.3% (inactive).
The figure for `CCOc1cc(/C=N/NC(=O)c2cc(C3CC3)[nH]n2)ccc1O` is -2.8% (inactive); for `Cc1cc(C)n2nc(SCC(=O)c3ccccc3)nc2n1` it is -15.3% (inactive).
For the compound `COc1ccc(-c2nc(-c3ccccn3)no2)cc1`, the inhibition was 84% (active).
For `COc1ccccc1CNC(=O)N1CCN(c2ccccc2)CC1`, the inhibition is 8.6% (inactive).
The value for `O=C(Nc1ccc2c(c1)OCO2)c1cc(C2CC2)on1` was -108% (inactive); that for `COc1ccc(-c2csc(/C(C#N)=C\c3ccc(O)c([N+](=O)[O-])c3)n2)cc1OC` was -7.4% (inactive).
With `CC(CCc1ccccc1)NC(=O)C(=O)c1c[nH]c2ccccc12` (centres undefined), the inhibition is 6.1% (inactive).
As for `COc1ccccc1OCc1nnc(SCC(=O)c2cc(Cl)ccc2OC)o1`, the inhibition was 57.5% (active).
The figure for `CC1CN(CCOc2ccc(Cl)c(Cl)c2)CC(C)O1` (centres undefined) is -27.9% (inactive).
As for `Cc1ccccc1NC(=S)NNc1ncc(C(F)(F)F)cc1Cl`, the inhibition was 4.9% (inactive).
The figure for `O=C(O)c1ccc(/C=C2\CCCc3c2nc2ccccc2c3C(=O)O)cc1` is 8.2% (inactive); for `COc1ccc(-c2nn(-c3ccccc3)cc2/C=N/O)cc1` it is 9.4% (inactive); for `Cc1cc2cc(CNC(=S)Nc3ccc(OC(F)F)cc3)ccc2[nH]1` it is 4.6% (inactive).
In the case of `CCCn1c(SCC(=O)NC2CCCCC2)nnc1-c1ccccn1`, the inhibition was 22.2% (inactive).
The value for `CCCc1cc(=O)n2nc(N3CCC(C(=O)N4CCN(c5cccc(OC)c5)CC4)CC3)sc2n1` was 40.5% (inactive); that for `Cc1ccc(S(=O)(=O)N2CCCCC2)cc1NC(=O)CSc1ncnc2ccccc12` was -36.1% (inactive).
As for `C=CCn1c(-c2cccn(Cc3ccccc3)c2=O)n[nH]c1=S`, the inhibition was 15.3% (inactive).
For the compound `C=C(C)C(=O)Oc1ccc(N2C(=O)[C@@H]3C4C=CC(C4)[C@@H]3C2=O)cc1`, the inhibition was -1.5% (inactive).
The figure for `O=C(c1ccccc1)c1coc2c1C(=O)c1ccccc1C2=O` is 28.9% (inactive); for `CC(=O)c1c(C)[nH]c(C(=O)OCC(=O)Nc2cc(Cl)ccc2[N+](=O)[O-])c1C` it is 5.7% (inactive).
The figure for `Cc1cc(/C=c2/sc3nc4ccccc4n3c2=O)c(C)n1-c1ccccn1` is 3.6% (inactive); for `Brc1ccc2ncnc(NCc3ccccc3)c2c1` it is 79% (active).
The value for `Cc1nc(SCC(=O)N2CCCc3ccccc32)c2oc3ccccc3c2n1` was -6.5% (inactive); that for `Cc1c(O)nc(SCC(=O)Nc2cccc(C(F)(F)F)c2)n(-c2ccccc2)c1=O` was -0.1% (inactive).
In the case of `COc1cccc(-c2cc(C(F)(F)F)n3ncc(C(=O)N4CCc5ccccc5C4)c3n2)c1`, the inhibition was 17.4% (inactive).
The value for `COc1ccccc1C(=O)Nc1ccc(C(=O)c2ccccc2)cc1` was 4.1% (inactive); that for `O=c1cc(O)nc(SCc2ccccc2)n1-c1ccccc1` was 13.3% (inactive) and 9.4% (inactive); that for `Cc1cccc(-n2ncc3c(N(C)Cc4ccccc4)ncnc32)c1` was -120% (inactive).
With `O=C1C=C(c2ccccc2)C[C@H](c2cccs2)[C@H]1n1cnc([N+](=O)[O-])c1`, the inhibition is 3.4% (inactive).
The value for `O=C(NC1CCCN(CCc2ccccc2)C1)c1c(F)cccc1F` (centres undefined) was 4.3% (inactive); that for `CN=c1scc(-c2cccs2)n1/N=C/c1ccccc1O` was 88.7% (active).
The figure for `COc1ccccc1C1(O)C(=O)Nc2ccccc21` (centres undefined) is 24.1% (inactive).
The figure for `Fc1cccc(NC(=S)NCCc2ccccc2)c1` is 10% (inactive); for `COc1ccc(OC)c(NC(=O)CCCC(=O)NC2CCCCC2)c1` it is 10.6% (inactive); for `Cc1cc(C=C2C(=O)c3ccccc3C2=O)c(C)n1-c1ccccc1` it is 5.9% (inactive).
Consider `Cc1cccc(-n2ncc3c2CCCC3NC(=O)C2CCOCC2)c1C` (centres undefined), for which the inhibition was 41.8% (inactive).
As to `CCCc1nnc(NC(=O)CCC(=O)N2CCN(Cc3ccc(Cl)cc3)CC2)s1`, the inhibition was 53.2% (active).
Consider `CCOc1cc(/C=C2\NC(=S)N(C)C2=O)ccc1OCc1ccc(C(=O)O)cc1`, for which the inhibition is -3% (inactive).
The figure for `O=C(NCCc1ccccn1)c1ccc(OC2CCN(Cc3ccccn3)CC2)cc1` is 6.5% (inactive).
With `Cc1cc(C2=NNC(=Nc3ccccc3)SC2)c(C)n1C`, the inhibition was -60.1% (inactive).
The value for `CCOc1ccccc1NC(=S)N(CCN(C)C)C(C)c1ccncc1` (centres undefined) was -15.1% (inactive).
On to `COC(=O)C1=C(C(=O)OC)[C@@H]2N(C)c3ccc(OC)cc3[C@@]23C[C@@H](C(=O)OC)N(C(=O)C2CCC2)C3=N1`, for which the inhibition was -5.5% (inactive).
Take `COc1ccc(-c2nc(C#N)c(N3CCN(c4cccc(Cl)c4)CC3)o2)cc1OC`: the inhibition was 0.1% (inactive).
With `COc1ccc(-c2coc3c(C)c4oc(=O)c(CCC(=O)O)c(C)c4cc23)cc1`, the inhibition is 5.8% (inactive).
Turning to `CC(C)(C)NC(=O)NC(=O)COC(=O)Cc1c(Cl)cccc1Cl`, the inhibition is 1.1% (inactive).
The figure for `CCOc1ccc(/C=C/C(=O)Nc2ccc3[nH]c(=O)[nH]c3c2)cc1` is 6.2% (inactive).
Take `COc1cc(C(=O)N(c2ccc(C)c(C)c2)C2C=CS(=O)(=O)C2)cc(OC)c1OC` (centres undefined): the inhibition is -4.9% (inactive).
For the compound `CC(=O)c1cc(CC=C(C)C)c(O)cc1O`, the inhibition is 30.8% (inactive).
The figure for `COc1ccc(/C=C(\NC(=O)c2ccc(OC)cc2)C(=O)N2CCCCC2)cc1` is -9.7% (inactive).
The value for `Cc1cc(C(=O)NCC2COc3ccccc3O2)c2ccccc2n1` (centres undefined) was 17.7% (inactive).
The value for `CN1CCN(C(=S)c2cn(Cc3ccccc3F)c3ccccc23)CC1` was 2.8% (inactive); that for `O=C(CCCn1c(=S)[nH]c2cc3c(cc2c1=O)OCO3)N1CCN(c2ccccc2)CC1` was 12.2% (inactive).
As for `O=C(N/N=C/c1cn(-c2ccccc2)nc1-c1cccnc1)c1cccnc1`, the inhibition was 7.5% (inactive).
On to `O=C(N/N=C/c1cc([N+](=O)[O-])ccc1O)C12CC3CC(CC(C3)C1)C2`, for which the inhibition was 15% (inactive).
As for `C=CCc1cccc2cc(C(=O)Nc3cccc(C(=O)O)c3)c(=O)oc12`, the inhibition was -0.7% (inactive).
Regarding `COc1ccc(S(=O)(=O)NCc2cccnc2)cc1OC`, the inhibition is 6.9% (inactive).
As to `CCCCCc1nc2sc3c(c2c(=O)n1NC(=O)c1ccc([N+](=O)[O-])cc1)CC(C)(C)OC3`, the inhibition was 5.3% (inactive).
In the case of `CC(NC(=O)CSc1nc2ccccc2n1CCC#N)c1ccc(F)cc1` (centres undefined), the inhibition was 19.2% (inactive).
The value for `S=c1[nH]nc(-c2ccc(Cl)cc2)n1/N=C/c1cccs1` was -8.1% (inactive).
The value for `Cc1csc2c(NC3CCN(Cc4ccccc4)CC3)ncnc12` was 34.1% (inactive); that for `O=C1CCCN1CCCNS(=O)(=O)c1ccc(Br)cc1` was 6.2% (inactive); that for `CCN=C1NN=C(c2cc(C)n(CCc3ccccc3)c2C)CS1` was 0.1% (inactive).
With `Nc1ccc2c(c1)OC1(CCCC1)O2`, the inhibition was 69.9% (active).
Consider `O=C(CCn1cccc1)NCc1ccc(Cl)cc1`, for which the inhibition was 5.1% (inactive).
On to `N#Cc1c(-c2ccc(Cl)cc2)cc(-c2ccccc2)nc1SCC(=O)O`, for which the inhibition was 26% (inactive).
The value for `Cc1nc(SCc2ccc(C(=O)O)cc2)nc2c1CCCC2` was 54.6% (active); that for `CCCn1ncc(CN2CCCC(C(=O)c3cccc(OC(C)C)c3)C2)c1C` (centres undefined) was -35.2% (inactive); that for `CCCN1C2CCCC1CC(NC(=O)C1CCCCC1)C2` (centres undefined) was -3.5% (inactive).
As for `c1ccc(-c2nc(-c3ccccn3)no2)cc1`, the inhibition is 20.1% (inactive).
`CCCN1C=CC(=C2C(=O)c3ccccc3C2=O)C=C1`: the inhibition was 83.7% (active).
In the case of `COc1ccccc1/C=C1\SC(=S)N(CCC(=O)N2CCCCC2CCO)C1=O` (centres undefined), the inhibition is 5.9% (inactive).
Turning to `Cc1nn(-c2ccccc2)c2nc(C(F)(F)F)[nH]c(=O)c12`, the inhibition is 30.5% (inactive).
Take `CCOc1ccc(-c2nc(CSCC(=O)NCc3ccco3)c(C)o2)cc1`: the inhibition is 9.4% (inactive).
The value for `COc1cc(OC)c(OC)cc1CN1CCN(Cc2ccc(C(F)(F)F)cc2)CC1` was 5.4% (inactive); that for `Cc1cccc(C(=O)c2cn[nH]c2-c2ccccc2O)c1` was -3.8% (inactive).
The figure for `CCCCNC(=S)N/N=C/c1cccc(OCC)c1O` is -5.1% (inactive); for `COc1ccc(-c2cc(=O)oc3c(C)c(OCC(=O)NCC4CCC(C(=O)O)CC4)ccc23)cc1` (centres undefined) it is 23.3% (inactive).
Turning to `O=c1c2ccccc2c(C=Nc2ccc(S(=O)(=O)N3CCCCC3)cc2)c(O)n1-c1ccc(Cl)cn1`, the inhibition is -6.9% (inactive).
The figure for `CNc1nnc(-c2cc3cc(Cl)ccc3oc2=O)s1` is 94.4% (active).
With `C=CCOC(=O)C1=C(C)NC(C)=C(C(=O)OCC=C)C1/C=C/c1ccccc1`, the inhibition was -0.8% (inactive).
The value for `CC(C)(C)c1ccc(-n2ncc3c2CCCC3NC(=O)CCN2CCCC2=O)cc1` (centres undefined) was 57.1% (active); that for `Cc1nc(SCC(=O)N2CCCCC2)c2c(C)c(C)sc2n1` was 22.8% (inactive).
With `CCCCn1c(-c2nn(C)c(C)c2Cl)n[nH]c1=S`, the inhibition is 19.7% (inactive).
The value for `CCC1(CC)NC(=O)N(CC(=O)NC(=O)NCc2ccccc2)C1=O` was -0.6% (inactive).
